Test results taken from PubChem BioAssay AID1159580 (chemical genetic matrix, 2015).
The campaign covered roughly 5,500 compounds. About 2,000 (36%) were called active. Not shown: some 18% with an inconclusive outcome. No stated cut-off is given here; in the data, active means normalized growth mostly below about 0.91 (no sharp cut-off); inconclusive means no clear call, values can overlap the other calls; inactive means mostly above about 0.92. Some of the results follow.

Experiment: chemical genetic growth profiling, strain panel (AID 1159580);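 further: tested at 20 µM; growth read once vehicle control cultures reached saturation at 30 °C; 1 = growth at the plate median or of vehicle wells; lower values mean less growth of the strain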
Conditions: S. cerevisiae deletion strains, growth OD
[1] = locus YHR030C, strain SLT2, active compounds read low
[2] = locus YHR079C, strain IRE1, active compounds read low
[3] = locus YJL095W, strain BCK1, active compounds read low
[4] = locus YJR066W, strain TOR1, active compounds read low
[5] = locus YLR113W, strain HOG1, active compounds read low
[6] = locus YNL183C, strain NPR1, active compounds read low
[7] = locus YOR231W, strain MKK1, active compounds read low
[8] = locus YPL256C, strain CLN2, active compounds read low

Measured: normalized growth

CCCCCCCCCCOc1cc2c(=O)c(C(=O)OCC)c[nH]c2cc1OCC
inactive: [1] 1 | [2] 0.989 | [3] 0.978 | [4] 0.962 | [5] 0.942 | [6] 0.971 | [7] 0.977 | [8] 0.993

CCCCC(=O)Oc1ccccc1C(=O)O
inactive: locus YAL021C, strain ccr4, active compounds read low 0.989 | locus YAL026C, strain drs2, active compounds read low 0.991 | locus YAL030W, strain snc1, active compounds read low 0.989 | locus YBL061C, strain skt5, active compounds read low 0.982 | locus YBR009C, strain hhf1, active compounds read low 0.988 | locus YBR023C, strain chs3, active compounds read low 0.993 | locus YBR171W, strain sec66, active compounds read low 0.952 | locus YBR231C, strain swc5, active compounds read low 0.989 | locus YBR279W, strain paf1, active compounds read low 1 | locus YCL011C, strain gbp2, active compounds read low 0.979 | locus YCL016C, strain dcc1, active compounds read low 0.971 | locus YCL061C, strain MRC1, active compounds read low 0.986 | locus YCL069W, strain vba3, active compounds read low 0.996 | locus YCR088W, strain abp1, active compounds read low 0.976 | locus YDL005C, strain med2, active compounds read low 0.938 | locus YDL040C, strain nat1, active compounds read low 0.989 | locus YDR001C, strain nth1, active compounds read low 0.971 | locus YDR069C, strain doa4, active compounds read low 0.986 | locus YDR137W, strain rgp1, active compounds read low 0.963 | locus YDR159W, strain sac3, active compounds read low 0.953 | locus YDR195W, strain ref2 0.981 | locus YDR297W, strain sur2, active compounds read low 0.988 | locus YDR334W, strain swr1, active compounds read low 0.994 | locus YDR335W, strain msn5, active compounds read low 0.98 | locus YDR392W, strain spt3, active compounds read low 0.997 | locus YEL003W, strain gim4, active compounds read low 0.983 | locus YEL037C, strain rad23, active compounds read low 0.984 | locus YEL061C, strain CIN8 (second series), active compounds read low 0.982 | locus YER015W, strain faa2, active compounds read low 0.991 | locus YER016W, strain bim1, active compounds read low 0.977 | locus YER111C, strain swi4, active compounds read low 0.938 | locus YER155C, strain BEM2 (second series), active compounds read low 0.964 | locus YFR010W, strain ubp6, active compounds read low 1 | locus YGL167C, strain pmr1, active compounds read low 0.957 | locus YGL173C, strain kem1, active compounds read low 0.981 | locus YGL227W, strain vid30, active compounds read low 0.965 | locus YGL240W, strain doc1, active compounds read low 0.971 | locus YGL253W, strain hxk2, active compounds read low 0.989 | locus YHR013C, strain ard1, active compounds read low 0.938 | locus YHR027C, strain rpn1, active compounds read low 0.964 | [1] 0.974 | [2] 0.988 | locus YHR142W, strain chs7, active compounds read low 0.962 | locus YJL092W, strain hpr5, active compounds read low 0.971 | locus YJL095W, strain BCK1 (second series), active compounds read low 0.955 | [3] 0.989 | locus YJL115W, strain asf1, active compounds read low 0.971 | locus YJL129C, strain trk1, active compounds read low 0.946 | locus YJL154C, strain vps35, active compounds read low 0.964 | locus YJL164C, strain tpk1, active compounds read low 0.981 | locus YJL166W, strain qcr8, active compounds read low 0.984 | [4] 0.935 | locus YKL160W, strain elf1, active compounds read low 0.962 | locus YKR026C, strain gcn3, active compounds read low 0.986 | locus YKR091W, strain srl3, active compounds read low 0.971 | locus YLL001W, strain dnm1, active compounds read low 0.985 | locus YLL026W, active compounds read low 0.983 | locus YLL041C, strain sdh2, active compounds read low 0.986 | locus YLR027C, strain aat2, active compounds read low 0.973 | [5] 0.944 | locus YLR221C, strain rsa3, active compounds read low 1.01 | locus YLR258W, strain gsy2, active compounds read low 0.983 | locus YLR262C, strain YPT6 (second series), active compounds read low 0.973 | locus YLR320W, strain mms22, active compounds read low 0.996 | locus YLR342W, strain FKS1, active compounds read low 0.979 | locus YLR357W, strain rsc2, active compounds read low 0.96 | locus YLR370C, strain arc18, active compounds read low 0.971 | locus YLR384C, strain iki3, active compounds read low 0.956 | locus YML120C, strain ndi1, active compounds read low 0.994 | locus YMR058W, strain fet3, active compounds read low 0.979 | locus YMR125W, strain sto1, active compounds read low 0.959 | locus YMR129W, active compounds read low 0.98 | locus YMR205C, strain PFK2, active compounds read low 0.981 | locus YMR231W, strain pep5, active compounds read low 0.967 | locus YNL071W, strain lat1, active compounds read low 1 | [6] 0.936 | locus YNL209W, strain ssb2, active compounds read low 0.974 | locus YNL248C, strain rpa49, active compounds read low 0.959 | locus YNL322C, strain KRE1 (second series), active compounds read low 0.944 | locus YNR049C, strain mso1, active compounds read low 0.988 | locus YOR001W, strain rrp6, active compounds read low 1.01 | locus YOR070C, strain gyp1, active compounds read low 0.972 | locus YOR080W, strain dia2, active compounds read low 0.956 | locus YOR083W, strain WHI5, active compounds read low 0.927 | locus YOR106W, strain vam3, active compounds read low 0.972 | [7] 0.966 | locus YOR265W, strain rbl2, active compounds read low 0.99 | locus YOR270C, strain vph1, active compounds read low 0.96 | locus YOR290C, strain snf2, active compounds read low 0.971 | locus YPL051W, strain arl3, active compounds read low 0.994 | locus YPL078C, strain atp4, active compounds read low 0.977 | locus YPL106C, strain sse1, active compounds read low 0.953 | locus YPL240C, strain hsp82, active compounds read low 0.976 | [8] 0.953
